# Article PMC11006913
# Where a chain is given by its changes, count along the chain named.
# What was measured:
# Experiment in all cases: PBM; 200 nM protein, PBS
# Conditions in all cases: dsDNA, one strand shown
# VENTX [1] = target: T1, VENTX (Homo sapiens, UniProt O95231 78-163, R121Q)
# T1 sequence: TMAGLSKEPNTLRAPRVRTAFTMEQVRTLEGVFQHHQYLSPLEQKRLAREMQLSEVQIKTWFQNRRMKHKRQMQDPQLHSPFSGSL
# HOXA7 [2] = target: HOXA7 (Homo sapiens, UniProt P31268 116-202)
# ALX4 = ALX4 (Homo sapiens, UniProt Q9H161 200-286)
# Sequence of ALX4 (Q9H161 200-286): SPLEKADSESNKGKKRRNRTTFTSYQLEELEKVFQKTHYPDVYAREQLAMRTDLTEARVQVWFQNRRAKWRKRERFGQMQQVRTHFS
# PRRX1 [3] = target: PRRX1 (Homo sapiens, UniProt P54821 80-166, F113S)
# Sequence of PRRX1 (Homo sapiens, UniProt P54821 80-166, F113S) (P54821 80-166 F113S): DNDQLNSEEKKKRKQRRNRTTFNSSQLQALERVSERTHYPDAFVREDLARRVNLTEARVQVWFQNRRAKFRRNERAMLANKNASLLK
# VENTX [4] = target: T2, VENTX (Homo sapiens, UniProt O95231 78-163, Y115F)
# T2 sequence: T1 sequence with Y38F, Q44R
# HOXB6 = HOXB6 (Homo sapiens, UniProt P17509 132-218, K202E)
# Sequence of HOXB6 (P17509 132-218 K202E): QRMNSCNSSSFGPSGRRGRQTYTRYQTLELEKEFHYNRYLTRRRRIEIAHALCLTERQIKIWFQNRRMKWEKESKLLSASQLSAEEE
# HOXA2 [5] = target: HOXA2 (Homo sapiens, UniProt O43364 129-215, R185T)
# Sequence of HOXA2 (Homo sapiens, UniProt O43364 129-215, R185T) (O43364 129-215 R185T): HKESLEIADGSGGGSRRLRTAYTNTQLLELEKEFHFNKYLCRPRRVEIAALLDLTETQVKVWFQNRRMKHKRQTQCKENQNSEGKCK
# HOXA4 [6] = target: HOXA4 (Homo sapiens, UniProt Q00056 201-287, R217L)
# Sequence of HOXA4 (Homo sapiens, UniProt Q00056 201-287, R217L) (Q00056 201-287 R217L): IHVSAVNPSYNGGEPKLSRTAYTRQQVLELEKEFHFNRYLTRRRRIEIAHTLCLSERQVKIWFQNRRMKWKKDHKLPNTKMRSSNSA
# HOXB4 = HOXB4 (Homo sapiens, UniProt P17483 148-234, V174I)
# Sequence of HOXB4 (P17483 148-234 V174I): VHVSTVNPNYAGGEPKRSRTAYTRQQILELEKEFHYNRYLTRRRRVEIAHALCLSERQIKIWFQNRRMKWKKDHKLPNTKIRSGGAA
# HOXA2 [7] = target: HOXA2 (Homo sapiens, UniProt O43364 129-215, R185K)
# Sequence of HOXA2 (Homo sapiens, UniProt O43364 129-215, R185K) (O43364 129-215 R185K): as the sequence (O43364 129-215 R185T) above, with T57K counted along it
# MSX2 [8] = target: MSX2 (Homo sapiens, UniProt P35548 130-214)
# Sequence of MSX2 (Homo sapiens, UniProt P35548 130-214) (P35548 130-214): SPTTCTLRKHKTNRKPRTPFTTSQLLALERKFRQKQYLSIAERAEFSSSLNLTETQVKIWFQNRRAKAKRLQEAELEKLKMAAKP
# MSX2 [9] = target: MSX2 (Homo sapiens, UniProt P35548 130-214, F161Y)
# Sequence of MSX2 (Homo sapiens, UniProt P35548 130-214, F161Y) (P35548 130-214 F161Y): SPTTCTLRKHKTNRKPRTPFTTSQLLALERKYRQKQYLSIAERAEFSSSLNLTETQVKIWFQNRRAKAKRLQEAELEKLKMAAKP
# VAX1 [10] = target: VAX1 (Homo sapiens, UniProt Q5SQQ9 86-172, T142I)
# Sequence of VAX1 (Homo sapiens, UniProt Q5SQQ9 86-172, T142I) (Q5SQQ9 86-172 T142I): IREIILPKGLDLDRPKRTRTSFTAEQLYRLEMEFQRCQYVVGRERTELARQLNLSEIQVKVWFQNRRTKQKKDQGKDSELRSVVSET
# HOXA7 [11] = target: HOXA7 (Homo sapiens, UniProt P31268 116-202, W177C)
# Sequence of HOXA7 (Homo sapiens, UniProt P31268 116-202, W177C) (P31268 116-202 W177C): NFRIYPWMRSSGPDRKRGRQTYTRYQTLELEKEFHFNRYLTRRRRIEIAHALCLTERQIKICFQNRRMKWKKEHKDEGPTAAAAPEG
# PRRX1 [12] = target: PRRX1 (Homo sapiens, UniProt P54821 80-166)
# Sequence of PRRX1 (Homo sapiens, UniProt P54821 80-166) (P54821 80-166): as the sequence (P54821 80-166 F113S) above, with S34F counted along it
# VAX1 [13] = target: VAX1 (Homo sapiens, UniProt Q5SQQ9 86-172, K157R)
# Sequence of VAX1 (Homo sapiens, UniProt Q5SQQ9 86-172, K157R) (Q5SQQ9 86-172 K157R): as the sequence (Q5SQQ9 86-172 T142I) above, with I57T, K72R counted along it
# HOXA4 [14] = target: HOXA4 (Homo sapiens, UniProt Q00056 201-287, W262R)
# Sequence of HOXA4 (Homo sapiens, UniProt Q00056 201-287, W262R) (Q00056 201-287 W262R): as the sequence (Q00056 201-287 R217L) above, with L17R, W62R counted along it
# PAX4 = target: T3, PAX4 (Homo sapiens, UniProt O43316 9-242, R200Q)
# T3 sequence: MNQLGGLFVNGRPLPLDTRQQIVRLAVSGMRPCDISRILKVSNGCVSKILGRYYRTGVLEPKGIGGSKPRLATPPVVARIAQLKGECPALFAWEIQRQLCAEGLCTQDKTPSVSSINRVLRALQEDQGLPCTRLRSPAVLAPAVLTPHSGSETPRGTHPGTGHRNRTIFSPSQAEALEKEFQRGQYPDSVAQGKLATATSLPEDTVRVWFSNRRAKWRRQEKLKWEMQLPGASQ
# HOXA4 [15] = target: HOXA4 (Homo sapiens, UniProt Q00056 201-287)
# Sequence of HOXA4 (Homo sapiens, UniProt Q00056 201-287) (Q00056 201-287): as the sequence (Q00056 201-287 R217L) above, with L17R counted along it
# HOXA4 [16] = target: HOXA4 (Homo sapiens, UniProt Q00056 201-287, W262F)
# Sequence of HOXA4 (Homo sapiens, UniProt Q00056 201-287, W262F) (Q00056 201-287 W262F): as the sequence (Q00056 201-287 R217L) above, with L17R, W62F counted along it
# Sequence of HOXA7 (Homo sapiens, UniProt P31268 116-202) (P31268 116-202): as the sequence (P31268 116-202 W177C) above, with C62W counted along it
sequence,measurement,setting,value
CAATTACC,binding signal,VENTX [1],"11.7 upbm affinity estimate (log intensity, higher = more binding, comparable within an allelic series)"
same,binding signal,HOXA7 [2],"11.4 upbm affinity estimate (log intensity, higher = more binding, comparable within an allelic series)"
same,binding signal,ALX4,"13.9 upbm affinity estimate (log intensity, higher = more binding, comparable within an allelic series)"
same,binding signal,PRRX1 [3],"10.9 upbm affinity estimate (log intensity, higher = more binding, comparable within an allelic series)"
same,binding signal,VENTX [4],"11.5 upbm affinity estimate (log intensity, higher = more binding, comparable within an allelic series)"
same,binding signal,HOXB6,"9.82 upbm affinity estimate (log intensity, higher = more binding, comparable within an allelic series)"
same,binding signal,HOXA2 [5],"12.6 upbm affinity estimate (log intensity, higher = more binding, comparable within an allelic series)"
same,binding signal,HOXA4 [6],"11.9 upbm affinity estimate (log intensity, higher = more binding, comparable within an allelic series)"
same,binding signal,HOXB4,"13.7 upbm affinity estimate (log intensity, higher = more binding, comparable within an allelic series)"
same,binding signal,HOXA2 [7],"13.1 upbm affinity estimate (log intensity, higher = more binding, comparable within an allelic series)"
same,binding signal,MSX2 [8],"13.8 upbm affinity estimate (log intensity, higher = more binding, comparable within an allelic series)"
same,binding signal,MSX2 [9],"13.5 upbm affinity estimate (log intensity, higher = more binding, comparable within an allelic series)"
same,binding signal,VAX1 [10],"12.5 upbm affinity estimate (log intensity, higher = more binding, comparable within an allelic series)"
same,binding signal,HOXA7 [11],"8.84 upbm affinity estimate (log intensity, higher = more binding, comparable within an allelic series)"
same,binding signal,PRRX1 [12],"13.3 upbm affinity estimate (log intensity, higher = more binding, comparable within an allelic series)"
same,binding signal,VAX1 [13],"12.5 upbm affinity estimate (log intensity, higher = more binding, comparable within an allelic series)"
TAATTAGA,binding signal,VENTX [1],"12.5 upbm affinity estimate (log intensity, higher = more binding, comparable within an allelic series)"
same,binding signal,HOXA4 [14],"10.8 upbm affinity estimate (log intensity, higher = more binding, comparable within an allelic series)"
same,binding signal,HOXA7 [2],"11.5 upbm affinity estimate (log intensity, higher = more binding, comparable within an allelic series)"
same,binding signal,ALX4,"14.5 upbm affinity estimate (log intensity, higher = more binding, comparable within an allelic series)"
same,binding signal,PRRX1 [3],"11.9 upbm affinity estimate (log intensity, higher = more binding, comparable within an allelic series)"
same,binding signal,VENTX [4],"12.4 upbm affinity estimate (log intensity, higher = more binding, comparable within an allelic series)"
same,binding signal,HOXB6,"10 upbm affinity estimate (log intensity, higher = more binding, comparable within an allelic series)"
same,binding signal,HOXA2 [5],"13.9 upbm affinity estimate (log intensity, higher = more binding, comparable within an allelic series)"
same,binding signal,HOXA4 [6],"12.5 upbm affinity estimate (log intensity, higher = more binding, comparable within an allelic series)"
same,binding signal,HOXB4,"14.2 upbm affinity estimate (log intensity, higher = more binding, comparable within an allelic series)"
same,binding signal,PAX4,"12.7 upbm affinity estimate (log intensity, higher = more binding, comparable within an allelic series)"
same,binding signal,HOXA2 [7],"13.9 upbm affinity estimate (log intensity, higher = more binding, comparable within an allelic series)"
same,binding signal,HOXA4 [15],"14.1 upbm affinity estimate (log intensity, higher = more binding, comparable within an allelic series)"
same,binding signal,MSX2 [8],"14.1 upbm affinity estimate (log intensity, higher = more binding, comparable within an allelic series)"
same,binding signal,MSX2 [9],"13.7 upbm affinity estimate (log intensity, higher = more binding, comparable within an allelic series)"
same,binding signal,VAX1 [10],"13.7 upbm affinity estimate (log intensity, higher = more binding, comparable within an allelic series)"
same,binding signal,HOXA7 [11],"8.87 upbm affinity estimate (log intensity, higher = more binding, comparable within an allelic series)"
same,binding signal,HOXA4 [16],"12.1 upbm affinity estimate (log intensity, higher = more binding, comparable within an allelic series)"
same,binding signal,PRRX1 [12],"13.6 upbm affinity estimate (log intensity, higher = more binding, comparable within an allelic series)"
same,binding signal,VAX1 [13],"13.9 upbm affinity estimate (log intensity, higher = more binding, comparable within an allelic series)"
AATTAGTG,binding signal,VENTX [1],"11.9 upbm affinity estimate (log intensity, higher = more binding, comparable within an allelic series)"
same,binding signal,ALX4,"13.9 upbm affinity estimate (log intensity, higher = more binding, comparable within an allelic series)"
same,binding signal,PRRX1 [3],"11.2 upbm affinity estimate (log intensity, higher = more binding, comparable within an allelic series)"
same,binding signal,VENTX [4],"11.7 upbm affinity estimate (log intensity, higher = more binding, comparable within an allelic series)"
same,binding signal,HOXA2 [5],"12.8 upbm affinity estimate (log intensity, higher = more binding, comparable within an allelic series)"
same,binding signal,PAX4,"12.3 upbm affinity estimate (log intensity, higher = more binding, comparable within an allelic series)"
same,binding signal,HOXA2 [7],"13.1 upbm affinity estimate (log intensity, higher = more binding, comparable within an allelic series)"
same,binding signal,MSX2 [8],"13.5 upbm affinity estimate (log intensity, higher = more binding, comparable within an allelic series)"
same,binding signal,MSX2 [9],"13.2 upbm affinity estimate (log intensity, higher = more binding, comparable within an allelic series)"
same,binding signal,VAX1 [10],"12.6 upbm affinity estimate (log intensity, higher = more binding, comparable within an allelic series)"
same,binding signal,HOXA4 [16],"11.6 upbm affinity estimate (log intensity, higher = more binding, comparable within an allelic series)"
same,binding signal,PRRX1 [12],"13.3 upbm affinity estimate (log intensity, higher = more binding, comparable within an allelic series)"
same,binding signal,VAX1 [13],"12.8 upbm affinity estimate (log intensity, higher = more binding, comparable within an allelic series)"
CAAATTAA,binding signal,ALX4,"13.7 upbm affinity estimate (log intensity, higher = more binding, comparable within an allelic series)"
same,binding signal,PRRX1 [3],"11 upbm affinity estimate (log intensity, higher = more binding, comparable within an allelic series)"
same,binding signal,PAX4,"12.2 upbm affinity estimate (log intensity, higher = more binding, comparable within an allelic series)"
same,binding signal,PRRX1 [12],"13.2 upbm affinity estimate (log intensity, higher = more binding, comparable within an allelic series)"
AATTAAGA,binding signal,ALX4,"13.6 upbm affinity estimate (log intensity, higher = more binding, comparable within an allelic series)"
same,binding signal,PRRX1 [3],"11.2 upbm affinity estimate (log intensity, higher = more binding, comparable within an allelic series)"
same,binding signal,PAX4,"11.9 upbm affinity estimate (log intensity, higher = more binding, comparable within an allelic series)"
same,binding signal,HOXA4 [16],"11.6 upbm affinity estimate (log intensity, higher = more binding, comparable within an allelic series)"
CAATTACG,binding signal,HOXA4 [14],"10.4 upbm affinity estimate (log intensity, higher = more binding, comparable within an allelic series)"
same,binding signal,HOXA4 [6],"11.6 upbm affinity estimate (log intensity, higher = more binding, comparable within an allelic series)"
same,binding signal,HOXA4 [15],"13.1 upbm affinity estimate (log intensity, higher = more binding, comparable within an allelic series)"
same,binding signal,MSX2 [8],"13.7 upbm affinity estimate (log intensity, higher = more binding, comparable within an allelic series)"
same,binding signal,MSX2 [9],"13.4 upbm affinity estimate (log intensity, higher = more binding, comparable within an allelic series)"
same,binding signal,HOXA4 [16],"10.9 upbm affinity estimate (log intensity, higher = more binding, comparable within an allelic series)"
same,binding signal,VAX1 [13],"12.3 upbm affinity estimate (log intensity, higher = more binding, comparable within an allelic series)"
AATTAGTA,binding signal,VENTX [1],"11.7 upbm affinity estimate (log intensity, higher = more binding, comparable within an allelic series)"
same,binding signal,ALX4,"13.7 upbm affinity estimate (log intensity, higher = more binding, comparable within an allelic series)"
same,binding signal,PRRX1 [3],"11.1 upbm affinity estimate (log intensity, higher = more binding, comparable within an allelic series)"
same,binding signal,VENTX [4],"11.5 upbm affinity estimate (log intensity, higher = more binding, comparable within an allelic series)"
same,binding signal,HOXB6,"9.94 upbm affinity estimate (log intensity, higher = more binding, comparable within an allelic series)"
same,binding signal,PAX4,"11.9 upbm affinity estimate (log intensity, higher = more binding, comparable within an allelic series)"
same,binding signal,MSX2 [8],"13.3 upbm affinity estimate (log intensity, higher = more binding, comparable within an allelic series)"
same,binding signal,MSX2 [9],"12.9 upbm affinity estimate (log intensity, higher = more binding, comparable within an allelic series)"
same,binding signal,HOXA4 [16],"11.5 upbm affinity estimate (log intensity, higher = more binding, comparable within an allelic series)"
